# Data reported in paper PMC7862700, “An all-to-all approach to the identification of sequence-specific readers for epigenetic DNA modifications on cytosine”.
# Columns and labels:
# Assay in all cases: DAPPL (digital affinity profiling via proximity ligation, sequencing); 10 mM Tris-HCl pH 7.5, 50 mM NaCl, 1 mM DTT, 4% glycerol, room temperature, 30 min; GST-TFs on glutathione beads, 16-mer random dsDNA library, 0.1% formaldehyde crosslink after washing; high values mean tight binding
# FEV = target: T1, FEV (Homo sapiens, UniProt Q99581 1-238); conditions: protein: recombinant; tags: N-terminal GST; dsDNA, one strand shown
# T1 sequence: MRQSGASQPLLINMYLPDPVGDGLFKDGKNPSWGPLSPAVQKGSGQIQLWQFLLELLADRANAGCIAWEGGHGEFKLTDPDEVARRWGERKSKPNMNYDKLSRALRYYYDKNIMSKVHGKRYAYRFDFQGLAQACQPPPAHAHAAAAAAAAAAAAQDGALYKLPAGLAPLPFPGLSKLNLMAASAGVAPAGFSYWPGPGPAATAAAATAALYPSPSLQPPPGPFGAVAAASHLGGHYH
# Method in brief: (§1)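 A tag-only sample was pooled with DNA-barcoded human transcription factors that had been expressed in yeast as GST fusions and captured on glutathione beads. The pools were incubated for 30 min at room temperature with 200 nmole of a random double-stranded 16-mer DNA library in Tris/NaCl/DTT/glycerol buffer, then washed, crosslinked with 0.1% formaldehyde, proximity-ligated (BsaI/T4 ligase, 1 h, 37 °C), PCR-amplified and sequenced on an Illumina NextSeq500. Binding signal is each hexamer's read frequency for a factor divided by its frequency for the tag-only sample.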
# ETV5 = ETV5 (Homo sapiens, UniProt P41161 1-510); conditions: protein: recombinant; tags: N-terminal GST; dsDNA, one strand shown
# Sequence of ETV5 (P41161 whole entry): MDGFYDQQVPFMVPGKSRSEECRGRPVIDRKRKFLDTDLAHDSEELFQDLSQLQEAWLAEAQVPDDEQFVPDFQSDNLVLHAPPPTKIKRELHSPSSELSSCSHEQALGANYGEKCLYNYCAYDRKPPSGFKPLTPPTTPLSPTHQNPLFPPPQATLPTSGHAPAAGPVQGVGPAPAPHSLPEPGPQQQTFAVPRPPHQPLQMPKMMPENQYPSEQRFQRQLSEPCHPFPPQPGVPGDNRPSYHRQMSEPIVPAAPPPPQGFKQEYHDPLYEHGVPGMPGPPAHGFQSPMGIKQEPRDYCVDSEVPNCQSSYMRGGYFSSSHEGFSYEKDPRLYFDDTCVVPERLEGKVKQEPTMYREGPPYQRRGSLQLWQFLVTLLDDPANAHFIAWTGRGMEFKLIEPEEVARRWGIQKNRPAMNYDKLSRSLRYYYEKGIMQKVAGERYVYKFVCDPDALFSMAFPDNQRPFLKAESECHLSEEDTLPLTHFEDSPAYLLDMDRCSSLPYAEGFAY
# Method in brief: as §1
# HSF1 = HSF1 (Homo sapiens, UniProt Q00613 1-529); conditions: protein: recombinant; tags: N-terminal GST; chain copies: 3; dsDNA, one strand shown
# Sequence of HSF1 (Q00613 whole entry): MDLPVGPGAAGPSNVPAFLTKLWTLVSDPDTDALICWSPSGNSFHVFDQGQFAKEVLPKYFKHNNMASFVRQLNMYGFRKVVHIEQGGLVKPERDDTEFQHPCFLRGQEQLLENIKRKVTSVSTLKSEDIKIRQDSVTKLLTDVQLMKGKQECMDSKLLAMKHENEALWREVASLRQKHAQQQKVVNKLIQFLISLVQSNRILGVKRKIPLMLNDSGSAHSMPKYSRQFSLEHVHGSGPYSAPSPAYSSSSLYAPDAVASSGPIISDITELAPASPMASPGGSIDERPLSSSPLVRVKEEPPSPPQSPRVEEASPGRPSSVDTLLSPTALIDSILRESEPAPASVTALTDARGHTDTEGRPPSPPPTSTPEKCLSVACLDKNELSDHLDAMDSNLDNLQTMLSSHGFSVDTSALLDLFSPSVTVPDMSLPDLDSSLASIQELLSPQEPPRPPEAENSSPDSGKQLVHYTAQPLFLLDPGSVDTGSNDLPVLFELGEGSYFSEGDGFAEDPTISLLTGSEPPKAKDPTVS
# Method in brief: as §1
# SPIC = target: T2, SPIC (Homo sapiens, UniProt Q8N5J4 1-248); conditions: protein: recombinant; tags: N-terminal GST; dsDNA, one strand shown
# T2 sequence: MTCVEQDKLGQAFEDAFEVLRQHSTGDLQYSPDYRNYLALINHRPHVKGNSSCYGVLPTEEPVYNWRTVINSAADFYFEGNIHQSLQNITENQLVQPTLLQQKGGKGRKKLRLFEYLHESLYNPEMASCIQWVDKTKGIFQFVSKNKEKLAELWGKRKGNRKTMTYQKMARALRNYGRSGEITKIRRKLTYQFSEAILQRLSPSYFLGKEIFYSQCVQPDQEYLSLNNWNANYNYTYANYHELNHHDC
# Method in brief: as §1
# ELF4 = ELF4 (Homo sapiens, UniProt Q99607 1-663); conditions: protein: recombinant; tags: N-terminal GST; dsDNA, one strand shown
# Sequence of ELF4 (Q99607 whole entry): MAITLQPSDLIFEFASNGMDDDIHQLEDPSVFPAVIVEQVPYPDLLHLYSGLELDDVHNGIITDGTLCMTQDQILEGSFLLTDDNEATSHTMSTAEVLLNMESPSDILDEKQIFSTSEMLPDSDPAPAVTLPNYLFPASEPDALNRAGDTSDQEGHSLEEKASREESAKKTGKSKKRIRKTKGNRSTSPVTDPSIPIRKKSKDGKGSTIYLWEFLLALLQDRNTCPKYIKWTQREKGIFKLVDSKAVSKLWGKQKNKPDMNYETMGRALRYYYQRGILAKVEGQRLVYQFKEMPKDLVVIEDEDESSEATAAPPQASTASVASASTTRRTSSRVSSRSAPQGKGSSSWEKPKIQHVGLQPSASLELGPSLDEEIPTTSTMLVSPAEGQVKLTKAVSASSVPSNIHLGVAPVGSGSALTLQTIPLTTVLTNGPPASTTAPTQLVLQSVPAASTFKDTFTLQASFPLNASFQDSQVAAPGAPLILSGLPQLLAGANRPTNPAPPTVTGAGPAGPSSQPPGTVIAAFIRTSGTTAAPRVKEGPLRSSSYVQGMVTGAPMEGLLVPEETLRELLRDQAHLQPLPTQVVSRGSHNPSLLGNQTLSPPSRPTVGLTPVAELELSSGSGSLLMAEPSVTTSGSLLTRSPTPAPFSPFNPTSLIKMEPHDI
# Method in brief: as §1
# ELK4 = target: T3, ELK4 (Homo sapiens, UniProt P28324-2 1-405); conditions: protein: recombinant; tags: N-terminal GST; dsDNA, one strand shown
# T3 sequence: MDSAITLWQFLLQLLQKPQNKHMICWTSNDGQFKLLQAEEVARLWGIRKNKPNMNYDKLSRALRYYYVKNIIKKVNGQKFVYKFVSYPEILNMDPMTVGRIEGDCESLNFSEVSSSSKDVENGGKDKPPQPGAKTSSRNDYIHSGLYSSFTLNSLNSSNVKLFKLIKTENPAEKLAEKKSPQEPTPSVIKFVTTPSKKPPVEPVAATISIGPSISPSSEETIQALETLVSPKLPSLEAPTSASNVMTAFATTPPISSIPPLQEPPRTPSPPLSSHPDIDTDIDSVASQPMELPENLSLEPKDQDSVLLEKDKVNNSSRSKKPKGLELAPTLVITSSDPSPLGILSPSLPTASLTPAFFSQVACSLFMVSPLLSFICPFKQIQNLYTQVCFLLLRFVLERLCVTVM
# Method in brief: as §1
# ETV2 = target: T4, ETV2 (Homo sapiens, UniProt O00321 1-342); conditions: protein: recombinant; tags: N-terminal GST; dsDNA, one strand shown
# T4 sequence: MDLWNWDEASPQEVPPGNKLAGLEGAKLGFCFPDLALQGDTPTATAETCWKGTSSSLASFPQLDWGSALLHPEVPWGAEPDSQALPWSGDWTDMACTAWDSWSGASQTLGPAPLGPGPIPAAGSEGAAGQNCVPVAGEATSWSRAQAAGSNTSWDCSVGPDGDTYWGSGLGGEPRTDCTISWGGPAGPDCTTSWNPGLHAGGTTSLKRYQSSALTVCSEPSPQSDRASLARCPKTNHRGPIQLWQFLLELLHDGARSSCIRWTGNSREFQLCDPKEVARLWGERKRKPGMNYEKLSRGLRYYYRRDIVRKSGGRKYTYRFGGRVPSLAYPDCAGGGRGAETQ
# Method in brief: as §1
# ELF3 = target: T5, ELF3 (Homo sapiens, UniProt P78545 1-371); conditions: protein: recombinant; tags: N-terminal GST; dsDNA, one strand shown
# T5 sequence: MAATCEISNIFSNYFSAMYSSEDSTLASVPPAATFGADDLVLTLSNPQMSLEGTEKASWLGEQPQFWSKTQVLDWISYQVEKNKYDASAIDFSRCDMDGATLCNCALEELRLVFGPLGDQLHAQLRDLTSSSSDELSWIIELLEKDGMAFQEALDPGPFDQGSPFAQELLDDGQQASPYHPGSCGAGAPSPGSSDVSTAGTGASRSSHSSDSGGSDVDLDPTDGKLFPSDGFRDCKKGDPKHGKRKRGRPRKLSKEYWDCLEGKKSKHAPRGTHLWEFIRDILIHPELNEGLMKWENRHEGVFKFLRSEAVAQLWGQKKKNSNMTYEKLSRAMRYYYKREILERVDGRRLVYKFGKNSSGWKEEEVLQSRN
# Method in brief: as §1
# CRX = CRX (Homo sapiens, UniProt O43186 1-299); conditions: protein: recombinant; tags: N-terminal GST; dsDNA, one strand shown
# Sequence of CRX (O43186 whole entry): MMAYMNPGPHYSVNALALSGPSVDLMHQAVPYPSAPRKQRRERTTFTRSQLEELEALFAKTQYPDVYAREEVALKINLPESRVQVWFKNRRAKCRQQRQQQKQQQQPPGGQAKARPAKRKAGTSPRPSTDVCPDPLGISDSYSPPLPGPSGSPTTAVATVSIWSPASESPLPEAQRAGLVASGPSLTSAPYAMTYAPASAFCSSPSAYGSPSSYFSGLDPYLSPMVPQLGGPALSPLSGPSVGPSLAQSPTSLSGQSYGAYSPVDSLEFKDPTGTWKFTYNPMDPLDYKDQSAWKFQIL
# Method in brief: as §1
# ETV1 = ETV1 (Homo sapiens, UniProt P50549 1-477); conditions: protein: recombinant; tags: N-terminal GST; dsDNA, one strand shown
# Sequence of ETV1 (P50549 whole entry): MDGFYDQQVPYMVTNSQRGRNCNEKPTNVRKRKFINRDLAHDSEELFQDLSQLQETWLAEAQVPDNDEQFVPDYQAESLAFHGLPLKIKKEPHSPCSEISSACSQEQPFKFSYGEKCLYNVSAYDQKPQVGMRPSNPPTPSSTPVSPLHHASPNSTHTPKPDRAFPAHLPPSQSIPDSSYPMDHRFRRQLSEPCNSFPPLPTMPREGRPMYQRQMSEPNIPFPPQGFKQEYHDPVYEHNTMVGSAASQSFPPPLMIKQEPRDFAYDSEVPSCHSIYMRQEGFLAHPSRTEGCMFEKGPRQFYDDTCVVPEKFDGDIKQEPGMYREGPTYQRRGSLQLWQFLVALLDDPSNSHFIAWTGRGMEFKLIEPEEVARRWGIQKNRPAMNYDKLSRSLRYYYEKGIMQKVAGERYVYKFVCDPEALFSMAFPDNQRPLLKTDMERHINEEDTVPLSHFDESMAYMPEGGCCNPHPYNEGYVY
# Method in brief: as §1
sequence,measurement,setting,value
AAAACC,binding signal,FEV,"1.24 fold enrichment (6-mer frequency, TF over GST control)"
same,binding signal,ETV5,"1.18 fold enrichment (6-mer frequency, TF over GST control)"
same,binding signal,HSF1,"1.09 fold enrichment (6-mer frequency, TF over GST control)"
same,binding signal,SPIC,"1.15 fold enrichment (6-mer frequency, TF over GST control)"
same,binding signal,ELF4,"1.19 fold enrichment (6-mer frequency, TF over GST control)"
same,binding signal,ELK4,"1.22 fold enrichment (6-mer frequency, TF over GST control)"
same,binding signal,ETV2,"1.15 fold enrichment (6-mer frequency, TF over GST control)"
same,binding signal,ELF3,"1.17 fold enrichment (6-mer frequency, TF over GST control)"
same,binding signal,CRX,"1.19 fold enrichment (6-mer frequency, TF over GST control)"
same,binding signal,ETV1,"1.19 fold enrichment (6-mer frequency, TF over GST control)"
